From PubChem
Rows were chosen to be rich in hits. Some 12% of all compounds tested hit in one or more screens of this group.
SARS PLpro yeast: blocks SARS-CoV papain-like protease in a yeast assay. S. cerevisiae expressing SARS-CoV PLpro, growth rescue. Potency, µM (top dose mostly 32.9 µM), most hits filed as activators. 330,000 compounds, 0.19% hits. AID 485353; calls by dose curve; also: nearly all actives have a fitted effect of over 55% in size
Pf growth 96h: P. falciparum growth inhibition at 96 hour, primary screen for plastid delayed-death inhibitors | P. falciparum luciferase reporter growth, 96 h | Potency, µM (titrated, usually from 28.7 µM), actives largely listed as inhibitors | 320,000 compounds, 6.9% hits
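Parasite growth measured via integrated firefly luciferase reporter in P. falciparum. Infected erythrocytes at 2% hematocrit, 0.05% parasitemia final were treated 96 hours at 37 C under 5% CO2, and luminescence was read.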
AmpC detergent: inhibitors of E. coli AmpC beta-lactamase with detergent; P00811; AmpC hydrolysis of nitrocefin, absorbance 480 nm, 0.01% Triton; Potency, µM (series often up to 114 µM), usual class: inhibitors; 370,000 compounds, 0.041% hits; AID 485294; also: nearly all actives have a fitted effect of over 25% in size
Target sequence (P00811 whole entry, looked up): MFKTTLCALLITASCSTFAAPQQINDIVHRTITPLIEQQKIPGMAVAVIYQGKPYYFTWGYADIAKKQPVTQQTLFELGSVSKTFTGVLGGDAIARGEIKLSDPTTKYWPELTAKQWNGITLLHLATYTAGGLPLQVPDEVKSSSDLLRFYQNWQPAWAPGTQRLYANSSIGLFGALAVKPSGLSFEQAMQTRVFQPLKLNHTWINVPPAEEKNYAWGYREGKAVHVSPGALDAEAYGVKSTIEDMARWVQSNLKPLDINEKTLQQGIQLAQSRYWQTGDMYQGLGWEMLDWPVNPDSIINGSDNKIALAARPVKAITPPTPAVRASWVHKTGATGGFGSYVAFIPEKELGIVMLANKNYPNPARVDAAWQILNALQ
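20 mM phosphate pH 7.0 + 0.01% (detergent screen) or 0.0001% Triton X-100; 5.3 nM AmpC reagent; cpd preinc 15 min RT; nitrocefin (800 uM stock) to start; A480 q20 s × 4 min; Activity was normalised to no-enzyme and no-compound control wells.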
Sm TGR block: blocks Schistosoma mansoni thioredoxin glutathione reductase. 360,000 compounds, 3% hits. purified TGR, DTNB reduction, TNB absorbance 405 nm. Potency, µM (series often up to 114 µM), usual class: inhibitors. Q962Y6; also: nearly all actives have a fitted effect of over 60% in size
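TGR 20 nM + NADPH 100 uM (dispensed conc.), cpd preinc 15 min RT; start with NADPH (500 uM addition) then DTNB (15 mM addition). Kinetic TNB absorbance, 405 nm filter. Four-parameter Hill fit across titration.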
Pf growth 48h: P. falciparum growth inhibition at 48 hours (one generation); P. falciparum luciferase growth in erythrocytes, 48 h; Potency, µM (doses to about 28.7 µM), usual class: inhibitors; 310,000 compounds, 5.9% hits
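Growth was read as firefly luciferase luminescence after a 48 h, 37 C, 5% CO2 exposure of compounds to reporter-bearing P. falciparum cultures (0.1% parasitemia, 2% hematocrit final) in Albumax-supplemented RPMI 1640.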
AmpC no deterg: blocks E. coli AmpC beta-lactamase in detergent-free assay. P00811. AmpC nitrocefin hydrolysis, absorbance 480 nm, 0.0001% Triton. Potency, µM (highest dose often 57.1 µM), most hits filed as inhibitors. 330,000 compounds, 0.52% hits. AID 485341; also: nearly all actives have a fitted effect of over 20% in size
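20 mM phosphate pH 7.0 + 0.01% (detergent screen) or 0.0001% Triton X-100; 5.3 nM AmpC reagent; cpd preinc 15 min RT; nitrocefin (800 uM stock) to start; A480 q20 s × 4 min; Activity was normalised to no-enzyme and no-compound control wells.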
Hits are given with their value; - = inactive; ? = inconclusive; . = not tested or not shown; [ ] = another dose, or the depositor's remark. Unless noted, calls follow the shape of the dose curve; as a rule, active = well fitted curve in the direction sought with a large enough effect; inconclusive = small, poorly fitted or top-dose-only effect, or another doubt; inactive = no such curve, though single readings can be large; an effect the other way counts as inactive or inconclusive.

SMILES | SARS PLpro yeast | Pf growth 96h | AmpC detergent | Sm TGR block | Pf growth 48h | AmpC no deterg
Cc1ccc(-c2nnn(CC(=O)N(Cc3ccc(F)cc3)C(C(=O)NC3CCCC3)c3ccncc3)n2)o1 (centres undefined) | - | - | ? | ? | ? | -
O=C(c1ccccc1)C1CCCN(Cc2nc(-c3cnccn3)no2)C1 (centres undefined) | - | 5.2µM | - | . | - | -
Cc1cccc2cc(CN(Cc3cccs3)C3(c4nnnn4C4CCCC4)CCCC3)c(=O)[nH]c12 | - | - | ? | - | - | -
O=C(Nc1ccccc1)Nc1ccc(-n2ccc(C(F)(F)F)n2)cc1 | - | 3.29µM | - | - | ? | -
Cc1ccc(-n2c(O)c(/C=N/c3ncn[nH]3)c3ccccc3c2=O)cc1 | - | ? | - | - | - | -
Cn1c(=O)c2c(nc(NCc3ccccc3)n2Cc2ccc(F)cc2)n(C)c1=O | - | 15µM | - | - | ? | -
C/C=C(\C)C(=O)Nc1cccc(C2=NOC3(C2)C[C@H](C(N)=O)N(C(=O)C(c2ccccc2)c2ccccc2)C3)c1 (some centres undefined) | - | 11.7µM | - | - | 9.28µM | -
CCCCOCCCNCC(=O)Nc1ccc(S(N)(=O)=O)cc1 | - | -[5.75 µM] | - | - | - | -
COc1ccc(N2CC(C(=O)Nc3nnc(SCC(=O)NCc4ccco4)s3)CC2=O)cc1 (centres undefined) | - | ? | - | 28µM | - | -
CNC(=O)c1c(NC(=O)C(C)C)sc2c1CCC2 | - | - | - | 45µM | 2.3µM | -
CCCS(=O)(=O)c1ncc(Cl)c(C(=O)Nc2c(C(=O)c3ccccc3)oc3ccccc23)n1 | . | . | - | - | . | .
COc1ccc(-c2nnc(SCC(=O)Nc3c(C)cccc3C)nc2-c2ccc(OC)cc2)cc1 | . | . | - | - | . | .
O=C(CN(CCCN1CCOCC1)C(=O)Cn1nnc(-c2ccc(F)cc2)n1)NC1CCCCC1 | - | - | - | - | - | -
COC(=O)C1=C(c2ccc3ccccc3c2)C[C@@H]2CC[C@H]1N2C(=O)NCc1ccc(C(F)(F)F)cc1 | - | ? | - | - | 8.3µM | -
c1ccc2c(Nc3nnc(-c4ccncc4)s3)cccc2c1 | - | - | - | - | - | 10µM
CCN(C(=O)COC(=O)CNC(=O)c1ccc(Cl)cc1Cl)c1c(N)n(Cc2ccccc2)c(=O)[nH]c1=O | - | . | . | . | . | -
COc1ccccc1C/C(N)=N/OC(=O)c1cccc([N+](=O)[O-])c1C | - | - | - | - | 9.3µM | -
Cc1ccccc1CS(=O)(=O)c1nnc([C@H](CC(C)C)NC(=O)OC(C)(C)C)o1 | - | - | 14.1µM | 2µM | - | ?
CCc1cccc2c(C(=O)COC(=O)c3ccc(O)cc3)c[nH]c12 | - | - | - | - | - | 28µM
CCOC(=O)c1c(C)[nH]c(C)c1C(=O)COC(=O)c1cccs1 | - | . | . | . | . | -
Cc1ccc(OCCNCc2ccccc2)c(C)c1 | - | ? | - | - | - | -
O=C(CC1C(=O)NCCN1Cc1ccc(Cl)c(F)c1)NCCc1cccnc1 (centres undefined) | - | - | - | 45µM | - | -
COC(=O)c1c(NC(=O)c2nc3ccccc3s2)sc2c1CCN(C(C)=O)C2 | - | 10µM | ? | - | . | -
CC(=O)N1CC2(NC(=O)c3ccccc3N2)c2ccccc21 (centres undefined) | - | - | - | - | - | -
COc1cccc(NS(=O)(=O)c2ccc3c(c2)n(C)c(=O)n3C)c1 | . | . | - | - | . | .
SMILES | SARS PLpro yeast | Pf growth 96h | AmpC detergent | Sm TGR block | Pf growth 48h | AmpC no deterg
CCOc1ccc(NC(=S)N(CCN2CCOCC2)Cc2cc3cc4c(cc3[nH]c2=O)OCCO4)cc1 | - | ? | - | - | ? | -
COc1cc2[nH]c(=O)n(Cc3ccccc3Cl)c(=O)c2cc1OC | - | 4.65µM | - | - | - | -
Cc1ccc(NC(=O)Nc2cccnc2)cc1NC(=O)Nc1cccnc1 | - | ? | - | - | 9.3µM | -
Cc1cnc(C(=O)N(CC(C)C)c2c(N)n(CC(C)C)c(=O)[nH]c2=O)cn1 | - | - | - | - | - | -
CCc1cccc(-n2c(=O)c3cccnc3n2CC(=O)NCc2ccccc2)c1 | . | . | - | - | . | .
COc1cc(C(=O)OCC(=O)N2CCCCC2C)cc(NC(=O)c2cccs2)c1OC (centres undefined) | - | ? | - | - | 0.117µM | -
Cc1ccc(CNC(=O)c2ccc3c(c2)nc2n3CCCC2)cc1 | . | . | - | - | . | .
CC(NC(=O)c1ccco1)C(c1cccs1)N1CCN(c2ccccc2)CC1 (centres undefined) | - | 13.1µM | ? | - | 11.7µM | -
Clc1ccc(C(c2nnnn2C2CCCCC2)N(Cc2cccnc2)Cc2ccco2)cc1 (centres undefined) | - | ? | - | - | ? | -
O=C(CN1C(=O)/C(=C\c2ccc(F)cc2)Oc2ccccc21)N1CCN(c2ccccn2)CC1 | - | 7.38µM | - | - | - | -
CCN1/C(=C\C=C\C2=[N+](CC)c3ccccc3C2(C)C)C(C)(C)c2ccccc21 | - | 0.147µM | - | - | . | -
CC(C)(C)N=C(NS(=O)(=O)c1cccs1)c1ccccc1 | - | - | - | - | - | -
CCn1c(NC(=O)Nc2cccc(C)c2C)cc2sccc21 | - | 13µM | ? | - | . | -
O=C(Nc1cc(S(=O)(=O)N2CCOCC2)ccc1Oc1ccc(F)cc1)C1=COCCO1 | - | - | - | - | - | -
Cc1ccc(S(=O)(=O)CC(c2ccccc2)N2CCOCC2)cc1 (centres undefined) | . | 9.3µM | - | - | - | .
CCOC(=O)/C(C#N)=C\N(C)C | - | - | - | - | - | -
O=C1C2C3C=CC(C2C(=O)N1c1ccc(O)cc1)C1C2C(=O)N(c4ccc(O)cc4)C(=O)C2C31 (centres undefined) | - | - | - | 50µM | - | -
Cc1ccc(-c2cc3nc(-c4ccccc4)cc(N4CCC5(CC4)OCCO5)n3n2)cc1 | - | 0.29µM | - | - | 8.3µM | -
Nc1nonc1-n1nnc(C(=O)N/N=C/c2cccs2)c1-c1ccc2c(c1)OCO2 | - | 0.29µM | - | - | 0.93µM | -
O=C(NCc1ccccc1Cl)c1cccc(OC2CCN(C(=O)C3CC3)CC2)c1 | - | 8.3µM | - | ? | - | -
Cc1ccc(C(=O)Nc2cccc(C(F)(F)F)c2)cc1Nc1cnccn1 | - | ? | - | - | ? | -
O=C(Nc1ccc(F)cc1F)c1ccc2c(O)c(S(=O)(=O)c3ccc(Cl)cc3)c(=O)[nH]c2c1 | . | . | - | - | . | .
O=C(O)CNC(=O)C(c1ccccc1)c1ccccc1 | - | - | - | - | 13µM | -
CCOc1ccccc1NC(=O)C(C)N(c1ccccc1)S(C)(=O)=O (centres undefined) | . | . | - | - | . | .
CCOc1ccc(NC(=O)Nc2c[nH]c(=O)[nH]c2=O)cc1 | . | . | - | - | . | .
